A selection: hits, their analogues and other compounds. The true share with any hit is near 7.9%.
KB-V1 cytotox – KB-V1 MDR subline cytotoxicity; KB-V1 MDR cells viability, CellTiter-Glo, 72 h; Potency, µM (titrated, usually from 46.1 µM), usual class: cytotoxic; hit rate 3.4% among 400,000; AID 1347076; also: % is scaled to controls: 0 for no effect and ±100 for the full control effect; nearly all actives have a fitted effect of over 60% in size
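Cytotoxicity via CellTiter-Glo luminescence after 72 h compound exposure at 37 degrees C. Cells: drug-selected KB-V1 line, DMEM phenol-red free plus 10% FBS. Compounds tested at multiple concentrations; normalized data fitted to concentration-effect curves.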
HT1080-NT tox – kills 2HG-producing HT-1080-NT fibrosarcoma cells; HT-1080-NT fibrosarcoma viability, CellTiter-Glo ATP luminescence, 48 h; AID 686970; hit rate 1.6% among 360,000; Potency, µM (doses to about 46.1 µM), without a hit: top-dose activity, negative = less viability, usual class: cytotoxic;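 also: NT is the 2HG producing partner of a matched IDH1 knockdown line; 0% = DMSO-treated cells and -100% = media-only wells without cells; nearly all actives have a fitted effect of over 55% in size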
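Viability by CellTiter-Glo luminescence after 48 h compound exposure at 37C of HT-1080-NT cells (750/well, RPMI, 5% FBS). % activity scaled between DMSO wells and medium-only wells, then curve-fitted and categorized by curve class.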
SW480 rerep – induces DNA re-replication in SW480 colon adenocarcinoma cells. SW480 DNA re-replication, Hoechst DNA content imaging, 48 h. Potency, µM (doses to about 46.1 µM), without a hit: at the top dose re-replication activation, actives largely listed as activators. hit rate 1.8% among 340,000. AID 624297; also: % of control where 0% means no effect; nearly all actives have a fitted effect of over 55% in size
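Compounds, transferred as 23 nL by pin tool, were incubated with cells for 48 hr; DNA content per nucleus was then quantified by Hoechst staining and fluorescence plate imaging.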
MCF10A rereplic – induces DNA re-replication in MCF 10a normal breast cells; MCF 10A DNA re-replication, Hoechst nuclear intensity, 48 h; Potency, µM (titrated, usually from 46.1 µM), inactives show at the top dose activity, positive = re-replication, actives largely listed as activators; hit rate 2.9% among 350,000; also: % of control where 0% means no effect; nearly all actives have a fitted effect of over 50% in size
KB-3-1 cytotox – kills parental KB-3-1 adenocarcinoma cells. KB-3-1 viability, CellTiter-Glo ATP luminescence, 72 h. Potency, µM (top dose mostly 46.1 µM), actives largely listed as cytotoxic. hit rate 1.4% among 400,000. AID 1347075; also: % is scaled to controls: 0 for no effect and ±100 for the full control effect; nearly all actives have a fitted effect of over 60% in size
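Parental KB-3-1 adenocarcinoma cells in phenol-red-free DMEM with 10% FBS were pin-treated with compounds at several concentrations, incubated 72 h at 37 °C, and viability read by CellTiter-Glo luminescence; concentration-effect curves were fitted after normalization.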
HT1080 IDH1KD tx – kills HT-1080 cells with IDH1 knockdown; hit rate 2% among 360,000; Potency, µM (doses to about 46.1 µM), without a hit: at the top dose activity, negative = toxicity, usual class: cytotoxic; HT-1080 IDH1 knockdown viability, ATP luminescence, 48 h;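 also: 0% = DMSO wells and -100% = cell-free medium wells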
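% activity derives from luminescence (CellTiter-Glo), normalised to DMSO and no-cell wells. HT-1080-IDH1KD cells, 750/well, had 48 h compound exposure at 37 °C.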
Numbers without * were called inactive; i = inactive; ? = inconclusive; nt = no result given; [ ] = another dose, or the depositor's remark. Calls follow the shape of the dose curve; as a rule, active = well fitted curve in the direction sought with a large enough effect; inconclusive = small, poorly fitted or top-dose-only effect, or another doubt; inactive = no such curve, though single readings can be large; an effect the other way counts as inactive or inconclusive. Potency is read from the fitted curve at half-maximal effect.

SMILES	KB-V1 cytotox	HT1080-NT tox	SW480 rerep	MCF10A rereplic	KB-3-1 cytotox	HT1080 IDH1KD tx
CCNC(=S)NNC(=O)c1cc(-c2cccc(C)c2)nc2ccccc12	?	?	-9%	2%	?	6.3µM*
COc1ccc(C(CNc2ccc(S(=O)(=O)N3CCN(C)CC3)cc2[N+](=O)[O-])N(C)C)cc1 (configuration not stated)	?	-4%	-3%	4%	i	5%
Cc1c(F)cccc1NS(=O)(=O)c1ccc(OCCNS(C)(=O)=O)cc1	i	-1%	11%	5%	?	-1%
Cc1ccc(-c2nn(-c3ccc(F)cc3)cc2C(=O)N(C)CC(=O)Nc2ccc(N3CCOCC3)cc2)cc1	i	-7%	-59%	-2%	i	-6%
CCCOc1ccc(C(=O)NC(=S)Nc2nc(C)c(C(=O)N(C)C)s2)cc1	21µM*	?	-8%	0%	i	-20%
O=C(COc1ccc(S(=O)(=O)NC2CCCCC2)cc1Cl)NCc1ccc2c(c1)OCO2	?	0%[9.24 µM]	25%	10%	i	?
COCCOC(=O)C1=C(C)OC(N)=C(C#N)C1c1cc2cccc(C)c2nc1Cl (configuration not stated)	i	-3%	4%	23µM*	i	?
Cc1cccnc1C(NC(=O)C1CCN(Cc2ccc(Oc3ccccc3)cc2)CC1)c1ccc(F)cc1 (configuration not stated)	?	21µM*	nt	nt	?	?
O=C(NC(Cc1ccccc1)c1nc2ccccc2[nH]1)c1ccc(Cl)c([N+](=O)[O-])c1 (configuration not stated)	i	21µM*	?	?	i	?
Cc1ccc(S(=O)(=O)N2CCCC2c2nc3ccccc3s2)cc1 (configuration not stated)	21µM*	11%	9%	15%	i	-5%
O=C(Nc1ccc(F)cc1)N[C@@H]1CC[C@@H](CCn2cc(-c3ccc(F)cc3)nn2)O[C@@H]1CO	i	10%	nt	nt	i	16%
O=C(CSc1ccccn1)Nc1ccc2c(c1)C(=O)c1ccccc1C2=O	?	?	-6%	?	i	21µM*
CCOc1ccccc1NC(=O)N1CCN(C)c2ncccc21	i	nt	nt	nt	i	nt
O=C(O)Cc1ccc(NC(=S)Nc2cccc(Cl)c2Cl)cc1	i	5%	1%	-12%	i	14%
CCOc1ccc(NC(=O)CCn2nc(C)c(S(=O)(=O)N3CCCCC3)c2C)cc1	i	7%	-5%	6%	i	11%
COc1ccc(/C=N/Nc2nc3ccccc3[nH]2)cc1OC	?	-16%	-9%	-3%	i	-23%
Cc1ccc(-c2nnn(CC(=O)N(c3ccccc3)C(C(=O)NCC3CCCO3)c3ccc(F)cc3)n2)o1 (configuration not stated)	i	18%	1%	-18%	i	10%
Cc1c2c(cc3c1[nH]c1ccccc13)C=NCC2	?	-12%	?	21µM*	?	?
Cc1ccc(C)c(NC(=O)CSc2nc(N)c(NC(=O)c3cccs3)c(=O)[nH]2)c1	i	11%	-9%	1%	i	8%
Cc1cccn2c(=O)c3cc(C(=O)NCCC4=CCCCC4)n(C)c3nc12	i	9%	?	9.2µM*	?	9%
O=C(CCN1CCCCCC1)Nc1ccc2c(c1)OCCO2	i	16%	0%	0%	i	20%
CCOC(=O)c1c(C)c(C(=O)N(C)C2CCCCC2)c(C)n1C	15µM*	16%	-4%	-1%	i	-2%
Cc1ccc(C(C)n2cc(C(=O)NCc3cccnc3)nn2)cc1 (configuration not stated)	15µM*	-9%	-1%	1%	i	0%
CCN(c1ccccc1)S(=O)(=O)c1cc(C(=O)NCc2ccco2)ccc1C	i	-15%	-11%	6%	i	5%
CCC(=O)NC(c1ccccc1OC)c1ccc2cccnc2c1O (configuration not stated)	?	0.79µM*	2%	7%	10µM*	0.5µM*
SMILES	KB-V1 cytotox	HT1080-NT tox	SW480 rerep	MCF10A rereplic	KB-3-1 cytotox	HT1080 IDH1KD tx
CC(=O)c1c(C)[nH]c(C(=O)Nc2cccc(C(F)(F)F)c2)c1C	13µM*	?	9%	4%	?	?
CCOc1ccc(S(=O)(=O)NC(C)C(=O)NCc2ccccn2)cc1 (configuration not stated)	i	-4%	1%	4%	i	0%
O=c1oc2ccccc2c(O)c1Cc1cc(Cl)c2cccnc2c1O	?	-7%	?	5.8µM*	16µM*	-7%
COc1ccccc1CNc1nc(NCC2CC2)nc2ccsc12	i	?	nt	nt	?	15µM*
COc1ccccc1NC(=O)c1c(Nc2ccccc2F)sc(C(=O)Nc2cccc(Cl)c2)c1N	i	15µM*	-1%	?	i	?
Cc1nc2ccc(NS(=O)(=O)c3ccc(F)cc3F)cc2s1	4.1µM*	6%	0%	4%	?	0%
CN1CCN(/C=C2\SC(=S)NC2=O)CC1	i	13%	-4%[9.22 µM]	0%	i	15%
OCC1OC(n2cnc3c(=S)nc[nH]c32)C(O)C1O (configuration not stated)	?	nt	6%	?	0.58µM*	nt
N=C1C(=O)OCC1c1ccccc1NC(=O)Nc1ccccc1 (configuration not stated)	?	-5%	-5%	2%	i	-1%
CCc1ccc(CNC(=O)CCCn2ccc3cc(S(=O)(=O)N4CCCC4)ccc32)cc1	?	nt	nt	nt	5.8µM*	nt
O=c1oc2ccc(Br)cc2cc1-c1nc(-c2ccccc2)no1	i	nt	nt	nt	i	nt
CSCC(C)N1CCC(CO)(CCc2ccccc2)CC1 (configuration not stated)	i	-4%	2%	4%	i	-4%
O=c1cc(O)c2c(=O)n(-c3ccccc3)c3c(c2o1)CCCCCC3	5.2µM*	-3%	2%	?	i	0%
NC(=O)C1CCN(CCS(=O)(=O)c2ccc(Cl)cc2)CC1	i	-1%	18µM*	?	i	-9%
COc1ccc(CN(C)C(=O)c2cccc(S(=O)(=O)N3CCc4ccccc43)c2)c(OC)c1	?	-9%[9.24 µM]	?	8%	18µM*	-12%

Screens from PubChem BioAssay.
